PubChem BioAssay (EPA / NIEHS)
Activity calls are given as the source filed them. Rule for the calls: active = hit-call score of the fitted dose curve at least 0.9, where 1 is the maximum; inactive = score below 0.9.

What follows are molecules tested against Myc proto-oncogene protein (Homo sapiens) (UniProt P01106) (assay: ATG_Myc_CIS: Attagene CIS-FACTORIAL HepG2 Assay for human Myelocytomatosis (Myc) Proto-Oncogene Transcription Factor (AID 2282990)). Conditions: HepG2, Attagene cis-reporter transcription factor activity; actives raise or lower the signal.
Chain of Myc proto-oncogene protein (Homo sapiens) (P01106 whole entry, looked up): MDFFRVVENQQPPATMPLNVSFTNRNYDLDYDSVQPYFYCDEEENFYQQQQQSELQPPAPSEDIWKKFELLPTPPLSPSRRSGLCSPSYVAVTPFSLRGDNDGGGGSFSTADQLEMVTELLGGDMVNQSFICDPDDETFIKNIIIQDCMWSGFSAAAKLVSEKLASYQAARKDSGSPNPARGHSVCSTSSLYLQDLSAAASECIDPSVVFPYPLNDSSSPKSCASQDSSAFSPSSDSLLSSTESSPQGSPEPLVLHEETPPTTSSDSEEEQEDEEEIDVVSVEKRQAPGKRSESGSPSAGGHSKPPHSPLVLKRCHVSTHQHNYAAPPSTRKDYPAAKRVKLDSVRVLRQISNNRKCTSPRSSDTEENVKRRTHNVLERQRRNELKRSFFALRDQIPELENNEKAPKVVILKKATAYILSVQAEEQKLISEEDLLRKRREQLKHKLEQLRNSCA
Procedure: ATG_CIS is a cell-based, multiplexed-readout assay that uses HepG2, a human liver cell line, with measurements taken at 24 hours after chemical dosing in a 24-well plate.ATG_Myc_CIS is one of 52 assay component(s) measured or calculated from the ATG_CIS assay. It is designed to make measurements of mRNA induction, a form of inducible reporter, as detected with fluorescence intensity signals by Reverse transcription polymerase chain reaction (RT-PCR) and Capillary electrophoresis technology.Data from the assay component ATG_Myc_CIS was analyzed into 1 assay endpoint. This assay endpoint, ATG_Myc_CIS, was analyzed with bidirectional fitting relative to DMSO as the negative control and baseline of activity. Using a type of inducible reporter, measures of mRNA for gain or loss-of-signal activity can be used to understand the reporter gene at the transcription factor-level as they relate to the gene MYC. Furthermore, this assay endpoint can be referred to as a primary readout, because this assay has produced multiple assay endpoints where this one serves a reporter gene function. To generalize the intended target to other relatable targets, this assay endpoint is annotated to the dna binding intended target family, where the subfamily is basic helix-loop-helix leucine zipper.
Human liver HepG2 cells are transiently transfected with multiple reporter transcription units (MRTUs) in 6-well plates using FuGene 6 reagent (Roche; 3 ml FuGene/1 mg DNA). The MRTU constructs are regulated by a cis-regulating element (promoter). […] A major difference between the CIS and TRANS system is that in CIS activities of endogenous TFs are measured, whereas the TRANS assay evaluates changes in activities of exogenous, chimeric NR-Gal4 proteins. […] At the end of 24 hour incubation, total RNA was isolated using TriZol reagent (Invitrogen). The isolated RNA is then reverse-transcribed using oligo(dT) primer and Mo-MLV reverse transcriptase (Invitrogen) with DNAse I (Ambion) treatment for 30 min. The one-tenth of the produced cDNA was amplified by PCR using Taq DNA polymerase (Invitrogen) and two reporter sequence-specific primers. The PCR products were fluorescently labeled by primer extension with 6-arboxyfluorescein (6-FAM) 5'-labeled reporter sequence-specific primer (2 min at 95 C, 20 s at 68 C and 10 min at 72 C) and these products were digested with 5U of HpaI (New England Biolabs) for 2h at 37 C. The fragments were purified using Qiaquick PCR columns (Qiagen), analyzed on an ABI 3130xL genetic analyzer (Applied Biosystems) with peak positions identified by using a set of X-rhodamine (ROX)-labeled MapMarker1000 molecular weight standards (BioVentures). The raw capillary electrophoresis data was processed using Attagraph software (Attagene).
In the case of `CN(C)C(=O)Nc1ccc(Cl)cc1`, the outcome is reported as “inactive”.
With `COC(=O)Nc1nc2ccccc2[nH]1` the outcome was “inactive”.
In the case of `CCN(CC)N=O`, the outcome is reported as “inactive”.
For `O=C1CCCO1`, the outcome was “inactive”.
`Oc1ccccc1Cl` was tested, and the outcome was “inactive”.
In the case of `Nc1ccc(Oc2ccc(N)cc2)cc1`, the outcome is reported as “inactive”.
For `CS(=O)(=O)NC(=O)c1cc(Oc2ccc(C(F)(F)F)cc2Cl)ccc1[N+](=O)[O-]`, the outcome was “inactive”.
For `CO[C@@H]1[C@H](OC(=O)NC(=O)CCl)CC[C@]2(CO2)[C@H]1[C@@]1(C)O[C@@H]1CC=C(C)C`, the outcome was “inactive”.
In the case of `CCCCCCCCn1sccc1=O`, the AC50 is reported as 17.5 µM (active).
In the case of `Cc1ccc(N)cc1`, the outcome is reported as “inactive”.
In the case of `COP(=S)(OC)SCN1C(=O)c2ccccc2C1=O`, the outcome is reported as “inactive”.
`CCOC(=O)[C@]1(c2ccccc2)Oc2ccccc2[C@@H]1N` was tested, and the AC50 was 24.5 µM (active).
`C[N+](C)(C)CC1CO1` (stereo not given) was tested, and the outcome was “inactive”.
For `CN(C)[C@@H]1C(=O)C(C(N)=O)=C(O)[C@@]2(O)C(=O)C3=C(O)c4c(O)cccc4[C@@](C)(O)[C@H]3C[C@@H]12`, the outcome was “inactive”.
`c1ccc2c(c1)-c1cccc3cccc-2c13` was tested, and the outcome was “inactive”.
In the case of `COc1cc(C=O)cc2c1[C@H](COC(N)=O)[C@]1(OC(C)=O)ON2C[C@H]2[C@@H]1N2C(C)=O`, the AC50 is reported as 7.48 µM (active).
For `O=[N+]([O-])C(Br)(CO)CO`, the AC50 was 74.6 µM (active).
In the case of `CC(O)CCO` (stereo not given), the outcome is reported as “inactive”.
`Oc1ccc2ccc3cccc4ccc1c2c34` was tested, and the outcome was “inactive”.
For `O=[N+]([O-])c1ccc(Oc2ccc(Cl)cc2Cl)cc1`, the outcome was “inactive”.
In the case of `ClCCOCCCl`, the outcome is reported as “inactive”.
In the case of `C=CCc1ccc2c(c1)OCO2`, the outcome is reported as “inactive”.
`Nc1ccc(Cc2ccc(N)cc2)cc1` was tested, and the outcome was “inactive”.
For `CN(C)c1ccccc1`, the outcome was “inactive”.
With `CC(C)(O)c1cnn2c(-c3ccc(F)c(-c4c(F)cccc4C#N)c3)cnc2n1` the outcome was “inactive”.
With `CCCCCCCCOC(=O)c1ccc(C(=O)OCCCCCCCC)c(C(=O)OCCCCCCCC)c1` the outcome was “inactive”.
`c1ccc2c(c1)oc1ccccc12` was tested, and the outcome was “inactive”.
With `[O-][Cl+]O` the outcome was “inactive”.
`Cc1cccc(N)c1N` was tested, and the outcome was “inactive”.
`C[C@]12C=CC3=C4CCC(=O)C=C4CC[C@H]3[C@@H]1CC[C@@H]2O` was tested, and the outcome was “inactive”.
With `Clc1ccc(Cl)c(Cl)c1` the outcome was “inactive”.
In the case of `Cc1ccc(N)c(N)c1`, the outcome is reported as “inactive”.
For `CCC12COCN1COC2`, the outcome was “inactive”.
`c1ccc(NNc2ccccc2)cc1` was tested, and the outcome was “inactive”.
With `Clc1ccccc1Cl` the outcome was “inactive”.
For `COC(=O)c1ccccc1N`, the outcome was “inactive”.
With `OCCOCCO` the outcome was “inactive”.
For `N#CC(Br)Br`, the outcome was “inactive”.
`CCOc1cccc(C2(N3CCN(c4ccccc4)CC3)CCC(C)CC2)c1` (stereo not given) was tested, and the outcome was “inactive”.
For `O=C(Nc1ccccc1)c1ccccc1I`, the outcome was “inactive”.
